Experimental data from PubChem BioAssay (NCATS).
Results filed as inconclusive are left out. Active and inactive are the calls of the source. Calls come from the whole dose curve; as a rule, active = well fitted inhibition curve with a large enough effect; inconclusive = small, poorly fitted or top-dose-only effect; inactive = flat fitted curve, though single readings scatter.

test system: CP335; test: qHTS profiling for inhibitors of Plasmodium falciparum proliferation (AID 504749); note: nearly all actives have a fitted effect of over 60% in size; details: P. falciparum in erythrocytes, SYBR Green DNA, 72 h; series mostly up to 12.8 µM
In short: (§1)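 Infected RBCs, 0.3% parasitemia/2.5% Hct final; cpd 72 h, 37 C, 5% CO2; lysis buffer with saponin/triton/SYBR Green I, o/n RT dark; FI 485/535; norm. to artemisinin (0.29 uM) and DMSO.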
Potency is the fitted concentration of half-maximal effect.

Potency, active:
NC(CCC(=O)N[C@@H](CS)C(=O)NCC(=O)O)C(=O)O (stereo partly specified) 6.01 µM
CCC1OC(=O)CC(O)C(C)[C@@H](O[C@@H]2OC(C)[C@H](O[C@@H]3C[C@@](C)(O)C(O)C(C)O3)C(N(C)C)C2O)[C@H](CC=O)CC(C)C(=O)/C=C/C(C)=C/[C@@H]1COC1OC(C)C(O)C(OC)[C@@H]1OC (stereo partly specified) 1.35 µM
CCC(=O)O[C@@]1(C(=O)CCl)C(C)CC2C3CCC4=CC(=O)C=C[C@@]4(C)[C@]3(F)C(O)C[C@]21C (stereo partly specified) 10.7 µM

Potency, inactive:
CC1(C)S[C@H]2C(NC(=O)[C@@H](N)c3ccc(O)cc3)C(=O)N2[C@@H]1C(=O)O (stereo partly specified)
CN(C)CCc1c[nH]c2ccc(CC3COC(=O)N3)cc12 (stereo unspecified)
C[C@@]12CCC(=O)C=C1C=CC1C2CC[C@]2(C)C1CC[C@@]21CCC(=O)O1 (stereo partly specified)
CC(C)Oc1ccc2c(=O)cc(-c3ccccc3)oc2c1
N[C@@H]1C(O)OC(CO)C(O)C1O (stereo partly specified)
CC(=O)[C@]1(O)CCC2C3C=C(Cl)C4=CC(=O)C5CC5[C@@]4(C)C3CC[C@]21C (stereo partly specified)
C[C@@]12C=CC(=O)C=C1CCC1C3CC(O)[C@@](O)(C(=O)CO)[C@]3(C)CC(O)[C@]12F (stereo partly specified)
CC1C2CCC3C4CC=C5CC(N(C)C)CC[C@@]5(C)C4CC[C@@]32CN1C (stereo partly specified)
CCC(C)C(=O)OC1CC(O)C=C2C=CC(C)C(CCC(O)CC(O)CC(=O)O)C21 (stereo unspecified)
OCC1OC(n2cnc3c(=S)nc[nH]c32)C(O)C1O (stereo unspecified)

test system: DFO2036; test: as above; details: P. falciparum in erythrocytes, SYBR Green DNA, 72 h; series mostly up to 12.8 µM
In short: as §1

Potency, inactive:
CC1(C)S[C@H]2C(NC(=O)[C@@H](N)c3ccc(O)cc3)C(=O)N2[C@@H]1C(=O)O (stereo partly specified)
CN(C)CCc1c[nH]c2ccc(CC3COC(=O)N3)cc12 (stereo unspecified)
CC(C)Oc1ccc2c(=O)cc(-c3ccccc3)oc2c1
CCCCCCCCCc1ccc(OCCOCCOCCOCCOCCOCCOCCOCCOCCO)cc1
N[C@@H]1C(O)OC(CO)C(O)C1O (stereo partly specified)
C=Cc1c(C)/c2[n-]/c1=C\c1[n-]c(c(CC)c1C)/C=c1\[n-]c3c(c1C)C(=O)C(C(=O)[O-])C=3c1[n-]c(c(C)c1CCC(=O)[O-])\C=2.[Cu].[Na+].[Na+] (stereo unspecified)
CCC1OC(=O)C(C)[C@@H](O[C@H]2C[C@@](C)(OC)C(O)C(C)O2)C(C)[C@@H](O[C@@H]2OC(C)CC(N(C)C)C2O)[C@@](C)(O)CC(C)C(=O)[C@@H](C)C(O)[C@]1(C)O (stereo partly specified)
CC1C2CCC3C4CC=C5CC(N(C)C)CC[C@@]5(C)C4CC[C@@]32CN1C (stereo partly specified)
CCC(C)C(=O)OC1CC(O)C=C2C=CC(C)C(CCC(O)CC(O)CC(=O)O)C21 (stereo unspecified)
OCC1OC(n2cnc3c(=S)nc[nH]c32)C(O)C1O (stereo unspecified)

Potency, active:
NC(CCC(=O)N[C@@H](CS)C(=O)NCC(=O)O)C(=O)O (stereo partly specified) 6.31 µM
CCC(=O)O[C@@]1(C(=O)CCl)C(C)CC2C3CCC4=CC(=O)C=C[C@@]4(C)[C@]3(F)C(O)C[C@]21C (stereo partly specified) 10 µM

test system: DIV14; test: as above; details: P. falciparum in erythrocytes, SYBR Green DNA, 72 h; series mostly up to 12.8 µM
In short: as §1

Potency, active:
NC(CCC(=O)N[C@@H](CS)C(=O)NCC(=O)O)C(=O)O (stereo partly specified) 3.01 µM
CCC(=O)O[C@@]1(C(=O)CCl)C(C)CC2C3CCC4=CC(=O)C=C[C@@]4(C)[C@]3(F)C(O)C[C@]21C (stereo partly specified) 13.5 µM

Potency, inactive:
CC1(C)S[C@H]2C(NC(=O)[C@@H](N)c3ccc(O)cc3)C(=O)N2[C@@H]1C(=O)O (stereo partly specified)
CN(C)CCc1c[nH]c2ccc(CC3COC(=O)N3)cc12 (stereo unspecified)
CC(C)Oc1ccc2c(=O)cc(-c3ccccc3)oc2c1
CC(=O)O[C@@]1(C(C)=O)CCC2C3CC(C)C4=CC(=O)CC[C@@]4(C)C3CC[C@]21C (stereo partly specified)
CC(=O)[C@]1(O)CCC2C3C=C(Cl)C4=CC(=O)C5CC5[C@@]4(C)C3CC[C@]21C (stereo partly specified)
C[C@@]12C=CC(=O)C=C1CCC1C3CC(O)[C@@](O)(C(=O)CO)[C@]3(C)CC(O)[C@]12F (stereo partly specified)
CCC1OC(=O)C(C)[C@@H](O[C@H]2C[C@@](C)(OC)C(O)C(C)O2)C(C)[C@@H](O[C@@H]2OC(C)CC(N(C)C)C2O)[C@@](C)(O)CC(C)C(=O)[C@@H](C)C(O)[C@]1(C)O (stereo partly specified)
CC1C2CCC3C4CC=C5CC(N(C)C)CC[C@@]5(C)C4CC[C@@]32CN1C (stereo partly specified)
CCC(C)C(=O)OC1CC(O)C=C2C=CC(C)C(CCC(O)CC(O)CC(=O)O)C21 (stereo unspecified)
OCC1OC(n2cnc3c(=S)nc[nH]c32)C(O)C1O (stereo unspecified)

test system: DIV17; test: as above; details: P. falciparum in erythrocytes, SYBR Green DNA, 72 h; series mostly up to 12.8 µM
In short: as §1

Potency, active:
NC(CCC(=O)N[C@@H](CS)C(=O)NCC(=O)O)C(=O)O (stereo partly specified) 2.69 µM
CCC(=O)O[C@@]1(C(=O)CCl)C(C)CC2C3CCC4=CC(=O)C=C[C@@]4(C)[C@]3(F)C(O)C[C@]21C (stereo partly specified) 15.1 µM

Potency, inactive:
CC1(C)S[C@H]2C(NC(=O)[C@@H](N)c3ccc(O)cc3)C(=O)N2[C@@H]1C(=O)O (stereo partly specified)
CN(C)CCc1c[nH]c2ccc(CC3COC(=O)N3)cc12 (stereo unspecified)
C[C@@]12CCC(=O)C=C1C=CC1C2CC[C@]2(C)C1CC[C@@]21CCC(=O)O1 (stereo partly specified)
CC(C)Oc1ccc2c(=O)cc(-c3ccccc3)oc2c1
CC(=O)O[C@@]1(C(C)=O)CCC2C3CC(C)C4=CC(=O)CC[C@@]4(C)C3CC[C@]21C (stereo partly specified)
N[C@@H]1C(O)OC(CO)C(O)C1O (stereo partly specified)
CC(=O)[C@]1(O)CCC2C3C=C(Cl)C4=CC(=O)C5CC5[C@@]4(C)C3CC[C@]21C (stereo partly specified)
C[C@@]12C=CC(=O)C=C1CCC1C3CC(O)[C@@](O)(C(=O)CO)[C@]3(C)CC(O)[C@]12F (stereo partly specified)
CCC1OC(=O)C(C)[C@@H](O[C@H]2C[C@@](C)(OC)C(O)C(C)O2)C(C)[C@@H](O[C@@H]2OC(C)CC(N(C)C)C2O)[C@@](C)(O)CC(C)C(=O)[C@@H](C)C(O)[C@]1(C)O (stereo partly specified)
CC1C2CCC3C4CC=C5CC(N(C)C)CC[C@@]5(C)C4CC[C@@]32CN1C (stereo partly specified)
CCC(C)C(=O)OC1CC(O)C=C2C=CC(C)C(CCC(O)CC(O)CC(=O)O)C21 (stereo unspecified)
OCC1OC(n2cnc3c(=S)nc[nH]c32)C(O)C1O (stereo unspecified)
